# Experiments:
# Experiment in all cases: SPOT peptide array binding signal intensity (averaged, normalized) (arbitrary units (background-subtracted, floor 0; scale differs between SH3 domains)); higher = stronger binding of the SH3 domain to the peptide
# [1] = target: AgAbp1
# Method in brief: (§1)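 To measure binding, SH3 domains from four yeast species were fused to GST, expressed in E. coli BL21(DE3) and purified on glutathione Sepharose. Each domain was incubated at 10 μg/ml overnight at 4°C on cellulose membranes with synthetic 15-mer peptides whose cysteines were replaced by serines. Anti-GST antibody, an HRP anti-mouse secondary and luminol were used for detection, and images were quantified with Genespotter. Reported binding signal is normalized, background-subtracted spot intensity averaged over replicates, in arbitrary units that differ between domains.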
# [2] = target: AgBbc1
# Method in brief: as §1
# [3] = target: AgBem1-D1
# Method in brief: as §1
# [4] = target: AgBzz1-D1
# Method in brief: as §1
# [5] = target: AgBzz1-D2
# Method in brief: as §1
# [6] = target: AgCyk3
# Method in brief: as §1
# [7] = target: AgFus1
# Method in brief: as §1
# [8] = target: AgHof1
# Method in brief: as §1
# [9] = target: AgHse1
# Method in brief: as §1
# [10] = target: AgLsb1
# Method in brief: as §1
# [11] = target: AgLsb4
# Method in brief: as §1
# [12] = target: AgMyo5
# Method in brief: as §1
# [13] = target: AgNbp2
# Method in brief: as §1
# [14] = target: AgRvs167
# Method in brief: as §1
# [15] = target: AgSho1
# Method in brief: as §1
# [16] = target: AgSla1-D1-D2
# Method in brief: as §1
# [17] = target: AgSla1-D3
# Method in brief: as §1
# [18] = target: CaAbp1-D1
# Method in brief: as §1
# [19] = target: CaAbp1-D2
# Method in brief: as §1
# [20] = target: CaBbc1
# Method in brief: as §1
# [21] = target: CaBem1-D1
# Method in brief: as §1
# [22] = target: CaBzz1-D1
# Method in brief: as §1
# [23] = target: CaBzz1-D2
# Method in brief: as §1
# [24] = target: CaCyk3
# Method in brief: as §1
# [25] = target: CaFus1
# Method in brief: as §1
# [26] = target: CaHof1
# Method in brief: as §1
# [27] = target: CaHse1
# Method in brief: as §1
# [28] = target: CaLsb1
# Method in brief: as §1
# [29] = target: CaLsb4
# Method in brief: as §1
# [30] = target: CaMyo5
# Method in brief: as §1
# [31] = target: CaNbp2
# Method in brief: as §1
# [32] = target: CaRvs167
# Method in brief: as §1
# [33] = target: CaRvs167-3
# Method in brief: as §1
# [34] = target: CaSho1
# Method in brief: as §1
# [35] = target: CaSla1-D1-D2
# Method in brief: as §1
# [36] = target: CaSla1-D3
# Method in brief: as §1
# [37] = target: ScAbp1
# Method in brief: as §1
# [38] = target: ScBbc1
# Method in brief: as §1
# [39] = target: ScBem1-D1
# Method in brief: as §1
# [40] = target: ScBzz1-D1
# Method in brief: as §1
# [41] = target: ScBzz1-D2
# Method in brief: as §1
# [42] = target: ScCyk3
# Method in brief: as §1
# [43] = target: ScFus1
# Method in brief: as §1
# [44] = target: ScHof1
# Method in brief: as §1
# [45] = target: ScHse1
# Method in brief: as §1
# [46] = target: ScLsb1
# Method in brief: as §1
# [47] = target: ScLsb2
# Method in brief: as §1
# [48] = target: ScLsb3
# Method in brief: as §1
# [49] = target: ScLsb4
# Method in brief: as §1
# [50] = target: ScMyo3
# Method in brief: as §1
# [51] = target: ScMyo5
# Method in brief: as §1
# [52] = target: ScNbp2
# Method in brief: as §1
# [53] = target: ScPex13
# Method in brief: as §1
# [54] = target: ScRvs167
# Method in brief: as §1
# [55] = target: ScSho1
# Method in brief: as §1
# [56] = target: ScSla1-D1-D2
# Method in brief: as §1
# [57] = target: ScSla1-D3
# Method in brief: as §1
# [58] = target: SpAbp1-D1
# Method in brief: as §1
# [59] = target: SpBbc1
# Method in brief: as §1
# [60] = target: SpBzz1-D1
# Method in brief: as §1
# [61] = target: SpBzz1-D2
# Method in brief: as §1
# [62] = target: SpCyk3
# Method in brief: as §1
# [63] = target: SpHof1
# Method in brief: as §1
# [64] = target: SpHof1-2
# Method in brief: as §1
# [65] = target: SpHof1-3
# Method in brief: as §1
# [66] = target: SpHse1
# Method in brief: as §1
# [67] = target: SpLsb1
# Method in brief: as §1
# [68] = target: SpLsb4
# Method in brief: as §1
# [69] = target: SpMyo1
# Method in brief: as §1
# [70] = target: SpNbp2
# Method in brief: as §1
# [71] = target: SpPex13
# Method in brief: as §1
# [72] = target: SpRvs167
# Method in brief: as §1
# [73] = target: SpSla1-D1-D2
# Method in brief: as §1
# [74] = target: SpSla1-D3
# Method in brief: as §1
binder,measurement,setting,value
FYNRTAFQLPGDARV,SPOT peptide array binding signal intensity,[1],1.5
same,SPOT peptide array binding signal intensity,[2],0.5
same,SPOT peptide array binding signal intensity,[3],≤ 0
same,SPOT peptide array binding signal intensity,[4],39.5
same,SPOT peptide array binding signal intensity,[5],39
same,SPOT peptide array binding signal intensity,[6],2
same,SPOT peptide array binding signal intensity,[7],12
same,SPOT peptide array binding signal intensity,[8],12.2
same,SPOT peptide array binding signal intensity,[9],18
same,SPOT peptide array binding signal intensity,[10],1140
same,SPOT peptide array binding signal intensity,[11],≤ 0
same,SPOT peptide array binding signal intensity,[12],9.5
same,SPOT peptide array binding signal intensity,[13],≤ 0
same,SPOT peptide array binding signal intensity,[14],1.83
same,SPOT peptide array binding signal intensity,[15],≤ 0
same,SPOT peptide array binding signal intensity,[16],1
same,SPOT peptide array binding signal intensity,[17],1
same,SPOT peptide array binding signal intensity,[18],7
same,SPOT peptide array binding signal intensity,[19],≤ 0
same,SPOT peptide array binding signal intensity,[20],3
same,SPOT peptide array binding signal intensity,[21],16
same,SPOT peptide array binding signal intensity,[22],37.5
same,SPOT peptide array binding signal intensity,[23],30.5
same,SPOT peptide array binding signal intensity,[24],5
same,SPOT peptide array binding signal intensity,[25],21.5
same,SPOT peptide array binding signal intensity,[26],0.5
same,SPOT peptide array binding signal intensity,[27],2
same,SPOT peptide array binding signal intensity,[28],410
same,SPOT peptide array binding signal intensity,[29],≤ 0
same,SPOT peptide array binding signal intensity,[30],13.5
VAPPPLPNRQLPNLD,SPOT peptide array binding signal intensity,[1],1.5
same,SPOT peptide array binding signal intensity,[2],45.5
same,SPOT peptide array binding signal intensity,[3],16
same,SPOT peptide array binding signal intensity,[4],3
same,SPOT peptide array binding signal intensity,[5],≤ 0
same,SPOT peptide array binding signal intensity,[6],≤ 0
same,SPOT peptide array binding signal intensity,[7],≤ 0
same,SPOT peptide array binding signal intensity,[8],247
same,SPOT peptide array binding signal intensity,[9],51
same,SPOT peptide array binding signal intensity,[10],693
same,SPOT peptide array binding signal intensity,[11],5100
same,SPOT peptide array binding signal intensity,[12],364
same,SPOT peptide array binding signal intensity,[13],≤ 0
same,SPOT peptide array binding signal intensity,[14],952
same,SPOT peptide array binding signal intensity,[15],≤ 0
same,SPOT peptide array binding signal intensity,[16],1.5
same,SPOT peptide array binding signal intensity,[17],≤ 0
same,SPOT peptide array binding signal intensity,[18],≤ 0
same,SPOT peptide array binding signal intensity,[19],5
same,SPOT peptide array binding signal intensity,[20],252
same,SPOT peptide array binding signal intensity,[21],≤ 0
same,SPOT peptide array binding signal intensity,[22],14
same,SPOT peptide array binding signal intensity,[23],4
same,SPOT peptide array binding signal intensity,[24],1
same,SPOT peptide array binding signal intensity,[25],≤ 0
same,SPOT peptide array binding signal intensity,[26],2
same,SPOT peptide array binding signal intensity,[27],569
same,SPOT peptide array binding signal intensity,[28],3.25
same,SPOT peptide array binding signal intensity,[29],4840
same,SPOT peptide array binding signal intensity,[30],2.5
same,SPOT peptide array binding signal intensity,[31],28.5
same,SPOT peptide array binding signal intensity,[32],3100
same,SPOT peptide array binding signal intensity,[33],≤ 0
same,SPOT peptide array binding signal intensity,[34],≤ 0
same,SPOT peptide array binding signal intensity,[35],≤ 0
same,SPOT peptide array binding signal intensity,[36],≤ 0
same,SPOT peptide array binding signal intensity,[37],2
same,SPOT peptide array binding signal intensity,[38],≤ 0
same,SPOT peptide array binding signal intensity,[39],≤ 0
same,SPOT peptide array binding signal intensity,[40],3.5
same,SPOT peptide array binding signal intensity,[41],≤ 0
same,SPOT peptide array binding signal intensity,[42],≤ 0
same,SPOT peptide array binding signal intensity,[43],≤ 0
same,SPOT peptide array binding signal intensity,[44],39.2
same,SPOT peptide array binding signal intensity,[45],10.5
same,SPOT peptide array binding signal intensity,[46],1610
same,SPOT peptide array binding signal intensity,[47],203
same,SPOT peptide array binding signal intensity,[48],8010
same,SPOT peptide array binding signal intensity,[49],4010
same,SPOT peptide array binding signal intensity,[50],321
same,SPOT peptide array binding signal intensity,[51],208
same,SPOT peptide array binding signal intensity,[52],≤ 0
same,SPOT peptide array binding signal intensity,[53],1660
same,SPOT peptide array binding signal intensity,[54],2740
same,SPOT peptide array binding signal intensity,[55],≤ 0
same,SPOT peptide array binding signal intensity,[56],≤ 0
same,SPOT peptide array binding signal intensity,[57],≤ 0
same,SPOT peptide array binding signal intensity,[58],8
same,SPOT peptide array binding signal intensity,[59],≤ 0
same,SPOT peptide array binding signal intensity,[60],176
same,SPOT peptide array binding signal intensity,[61],≤ 0
same,SPOT peptide array binding signal intensity,[62],5
same,SPOT peptide array binding signal intensity,[63],≤ 0
same,SPOT peptide array binding signal intensity,[64],11.5
same,SPOT peptide array binding signal intensity,[65],31
same,SPOT peptide array binding signal intensity,[66],71.5
same,SPOT peptide array binding signal intensity,[67],1020
same,SPOT peptide array binding signal intensity,[68],5980
same,SPOT peptide array binding signal intensity,[69],461
same,SPOT peptide array binding signal intensity,[70],≤ 0
same,SPOT peptide array binding signal intensity,[71],≤ 0
same,SPOT peptide array binding signal intensity,[72],3250
same,SPOT peptide array binding signal intensity,[73],≤ 0
same,SPOT peptide array binding signal intensity,[74],≤ 0
